The nature of experiment [1]: qHTS assay to identify small molecule agonists of the sonic hedgehog signaling (Shh) pathway (AID 1259368).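 Further: NIH/3T3-derived 3T3Gli1-Luc cells carrying a stable Gli1-driven firefly luciferase reporter; series mostly up to about 92 µM; nearly all actives have a fitted effect of over 15% in size.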 In a few lines: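 3T3Gli1-Luc (NIH/3T3 clone, stable Gli1-Luc); 4 hr pre-incubation, then cpd in DMSO 24 hr, 37 C/5% CO2; luciferase reagent 30 min RT; luminescence.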
(qHTS replaces the single test concentration by a dilution series.)

Experiment [2] in a line: qHTS assay to identify small molecule antagonists of the sonic hedgehog signaling (Shh) pathway (AID 1259369). Further: nearly all actives have a fitted effect of over 45% in size. In a few lines:
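3T3Gli1-Luc, conditioned-medium-stimulated, 24hr cpd, 37C/5% CO2; Gli1-driven firefly Luc luminescence after 30min RT with luciferase reagent. Cells plated 4hr before cpd.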

Experiment [3] in a line: qHTS assay to identify small molecule agonists of the androgen receptor (AR) signaling pathway in the presence of an antagonist - cell viability counter screen (AID 1259379; active means well fitted curve in the direction sought with a large enough effect in the repeat runs; an effect the other way counts as inactive or inconclusive;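 further: MDA-kb2 human breast cancer cells carrying an MMTV luciferase reporter; series mostly up to about 92 µM; nearly all actives have a fitted effect of over 25% in size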). In a few lines: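 Cells: MDA-kb2 (MMTV-luc, AR and GR elements), 3,000/well, 5 hr settle. Added: nilutamide 3.0uM final, then compounds (15 conc.). Incubation: 16 hr, 37C, no CO2. Read-out: CellTiter-Fluor, 1 hr, fluorescence.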

Experiment [4] is described as follows: qHTS assay to identify small molecule agonists of the estrogen receptor beta (ER-beta) signaling pathway - cell viability counter screen (AID 1259380; active means well fitted curve in the direction sought with a large enough effect in the repeat runs; an effect the other way counts as inactive or inconclusive; further: nearly all actives have a fitted effect of over 30% in size; further: potency means the concentration at half of the fitted maximal effect). In a few lines:
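HEK293T ER-beta-UAS-bla; 2% CS-FBS; 6 hr pre-plate, 16 hr cpd at 37C/5% CO2; LiveBLAzer read first, then CellTiter-Glo 30 min RT, luminescence.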

The nature of experiment [5]: qHTS assay to identify small molecule antagonists of the estrogen receptor beta (ER-beta) signaling pathway - cell viability counter screen (AID 1259382; active means well fitted curve in the direction sought with a large enough effect in the repeat runs; an effect the other way counts as inactive or inconclusive;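 further: HEK293T cells carrying ER-beta-UAS-bla reporter stimulated with estradiol; series mostly up to about 92 µM; nearly all actives have a fitted effect of over 55% in size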). In a few lines:
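Cells: ER-beta-UAS-bla HEK293T, 2,000/well, 2% CS-FBS, 6 hr settle. Cpd + E2 (1nM final), 16 hr, 37C/5% CO2. Bla FRET substrate 2 hr RT, then CellTiter-Glo 30 min RT, luminescence.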

For experiment [6], the target named is Estrogen receptor (Homo sapiens) (UniProt P03372). Nature of the experiment: qHTS assay to identify small molecule agonists of the estrogen receptor alpha (ER-alpha) signaling pathway in the presence of an antagonist (AID 1259383). Further: nearly all actives have a fitted effect of over 15% in size. Further: potency means the concentration at half of the fitted maximal effect. On activation: top concentration of the series differs between compounds. In a few lines: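 VM7Luc4E2, endog. ER-alpha + 4×ERE-luc; charcoal-stripped FBS, phenol red-free, 5 d; 24hr plating; +10.0nM ICI-182,780 (final); cpds 15 conc, 22hr, 37C/5% CO2; ONE-Glo luminescence.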
Chain of Estrogen receptor (Homo sapiens) (P03372 whole entry, looked up): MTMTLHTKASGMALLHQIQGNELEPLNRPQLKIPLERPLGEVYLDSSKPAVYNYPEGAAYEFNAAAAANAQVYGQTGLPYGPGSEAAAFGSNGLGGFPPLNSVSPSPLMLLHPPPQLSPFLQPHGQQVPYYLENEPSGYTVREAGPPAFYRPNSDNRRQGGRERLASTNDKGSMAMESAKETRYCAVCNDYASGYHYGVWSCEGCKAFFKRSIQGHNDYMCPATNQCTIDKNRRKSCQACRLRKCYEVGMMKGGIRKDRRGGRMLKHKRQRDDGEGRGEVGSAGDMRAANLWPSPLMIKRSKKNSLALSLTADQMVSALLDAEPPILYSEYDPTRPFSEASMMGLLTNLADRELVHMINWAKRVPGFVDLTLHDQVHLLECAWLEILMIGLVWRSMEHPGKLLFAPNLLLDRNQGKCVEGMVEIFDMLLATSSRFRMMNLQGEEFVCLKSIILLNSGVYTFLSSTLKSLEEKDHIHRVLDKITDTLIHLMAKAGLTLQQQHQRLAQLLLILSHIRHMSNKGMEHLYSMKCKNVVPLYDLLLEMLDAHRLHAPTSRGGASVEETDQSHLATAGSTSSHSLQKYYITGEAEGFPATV

Experiment [7] can be described thus: qHTS assay to identify small molecule agonists or antagonists of the thyroid stimulating hormone receptor (TSHR) signaling pathway - wild type cell line counter screen (AID 1259384). In a few lines: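 Wild-type Hek293 cells, 800/well, 18 h at 37C, then compound with Ro20-1724 for 30 min RT. cAMP by HTRF (cAMP-d2/anti-cAMP cryptate), 1 h RT, fluorescence read. 15 concentrations, triplicates.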

Experiment [8] concerns the target Thyrotropin receptor (Homo sapiens) (UniProt P16473). Nature of the experiment: qHTS assay to identify small molecule antagonists of the thyroid stimulating hormone receptor (TSHR) signaling pathway (AID 1259385). Further: nearly all actives have a fitted effect of over 20% in size. In a few lines:
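TSHR-HEK293 cells (800/well) plated 18 h, then compounds with Ro20-1724 and TSH at 1.5 ng/mL final, 30 min at room temperature. cAMP quantified by HTRF (cAMP-d2/anti-cAMP-cryptate, 1 h); 15 concentrations in triplicate.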

Experiment [9] is described as follows: qHTS assay to identify small molecule agonists of the estrogen receptor alpha (ER-alpha) signaling pathway in the presence of an antagonist - cell viability counter screen (AID 1259386; active means well fitted curve in the direction sought with a large enough effect in the repeat runs; an effect the other way counts as inactive or inconclusive;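 further: series mostly up to about 92 µM; cells exposed to compounds for 22 h at 37 °C before the viability read; nearly all actives have a fitted effect of over 30% in size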). In a few lines:
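VM7Luc4E2, stripped-serum pre-culture 5 d; 24hr plating; +ICI-182,780 10.0nM final; cpds 15 conc, 22hr, 37C/5% CO2; CellTiter-Fluor added at 21hr, fluorescence 1hr later.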

Experiment [10] has as its target Progesterone receptor (Homo sapiens) (UniProt P06401). Description: qHTS assay to identify small molecule agonists of the progesterone receptor (PR) signaling pathway (AID 1346784). Further: nearly all actives have a fitted effect of over 30% in size. In a few lines: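 Agonist qHTS: compounds pinned onto 3,000 PR-UAS-bla HEK 293T cells per well in charcoal-stripped serum medium, 16hr at 37C, then beta-lactamase activity measured by LiveBLAzer FRET fluorescence after 2 hours at room temperature.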

The target is the same in experiment [11]. Description: qHTS assay to identify small molecule antagonists of the progesterone receptor (PR) signaling pathway (AID 1346795; active means well fitted inhibition curve with a large enough effect in the signal ratio in the repeat runs, not every such curve was filed as active; the % refers to the signal ratio). In a few lines:
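Antagonist mode with agonist R5020 at 1 nM final and 16 hr incubation at 37C. Reporter was beta-lactamase driven by UAS in HEK293T (PR-UAS-bla), 2% charcoal-stripped serum; signal from LiveBLAzer FRET substrate, 2 hr at room temperature.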

A short description of experiment [12]: qHTS assay to identify small molecule antagonists of the progesterone receptor (PR) signaling pathway - cell viability counter screen (AID 1346798; active means well fitted curve in the direction sought with a large enough effect in the repeat runs; an effect the other way counts as inactive or inconclusive; further: series mostly up to about 92 µM; nearly all actives have a fitted effect of over 50% in size). In a few lines: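 Cytotoxicity read as CellTiter-Glo luminescence (30 min, room temperature) in the same wells as the beta-lactamase readout. HEK293T PR-UAS-bla cells in charcoal-stripped 2% FBS received compound and R5020, then 16 h at 37C, 5% CO2.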

Experiment [13] can be described thus: qHTS assay to identify small molecule agonists of the progesterone receptor (PR) signaling pathway - cell viability counter screen (AID 1346799). Further: nearly all actives have a fitted effect of over 45% in size. Further: potency means the concentration at half of the fitted maximal effect. In a few lines: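 Cytotoxicity measured by CellTiter-Glo luminescence (30 min, RT) in the same wells as the PR beta-lactamase agonist read. Those HEK293T cells had 16 h compound treatment at 37 C in 2% charcoal-stripped FBS medium.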

A short description of experiment [14]: qHTS assay to identify small molecule antagonists of the TGF-beta/Smad signaling pathway - cell viability counter screen (AID 1346824; active means well fitted curve in the direction sought with a large enough effect in the repeat runs; an effect the other way counts as inactive or inconclusive; further: nearly all actives have a fitted effect of over 50% in size). In a few lines:
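SBE-bla HEK 293T cells, incubated overnight, then compound plus 0.25 ng/mL TGF-beta1 (stock added) for 5 hr at 37 C. Viability was read in the same wells by CellTiter-Glo luminescence after 30 min at room temperature.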

Experiment [15] is described as follows: qHTS assay to identify small molecule agonists of the TGF-beta/Smad signaling pathway - cell viability counter screen (AID 1346829; active means well fitted curve in the direction sought with a large enough effect in the repeat runs; an effect the other way counts as inactive or inconclusive; further: top concentration of the series differs between compounds; nearly all actives have a fitted effect of over 45% in size). In a few lines:
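HEK 293T SBE-bla line, 5 hr compound exposure at 37 C, multiplexed CellTiter-Glo viability read by luminescence.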

Experiment [16] is described as follows: qHTS assay to identify small molecule agonists of the TGF-beta/Smad signaling pathway (AID 1346859; active means well fitted activation curve with a large enough effect in the signal ratio in the repeat runs, not every such curve was filed as active; the % refers to the signal ratio; further: series mostly up to about 77 µM). In a few lines:
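Fluorescence (ex 405 nm; em 460 and 530 nm) was read 2 h after LiveBLAzer FRET substrate at RT. The preceding compound treatment of overnight-plated SBE-bla HEK293T cells lasted 5 h at 37 C.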

The target in experiment [17] is Thyrotropin-releasing hormone receptor (Homo sapiens) (UniProt P34981). Description: qHTS assay to identify small molecule antagonists of the thyrotropin-releasing hormone receptor (TRHR) signaling pathway (AID 1346877; active means well fitted inhibition curve with a large enough effect in the repeat runs, not every such curve was filed as active; further: series mostly up to about 51 µM). In a few lines:
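Intracellular calcium fluorescence, read kinetically every second over 3 min, reports TRH-evoked signalling in HEK293 cells carrying TRHR. Test compounds were added 5 min ahead of a 1 nM TRH challenge.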

In experiment [18] the target is Androgen receptor (Homo sapiens) (UniProt P10275). Nature of the experiment: qHTS assay to identify small molecule agonists of the androgen receptor (AR) signaling pathway in the presence of an antagonist (AID 1259381). Further: nearly all actives have a fitted effect of over 15% in size. In a few lines: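 MDA-kb2 cells, 3,000/well, rested 5hr at 37C/0% CO2 → nilutamide 3.0uM final or buffer → compounds, 15 conc. → 16hr at 37C → ONE-Glo, 30min RT → luminescence.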
Chain of Androgen receptor (Homo sapiens) (P10275 whole entry, looked up): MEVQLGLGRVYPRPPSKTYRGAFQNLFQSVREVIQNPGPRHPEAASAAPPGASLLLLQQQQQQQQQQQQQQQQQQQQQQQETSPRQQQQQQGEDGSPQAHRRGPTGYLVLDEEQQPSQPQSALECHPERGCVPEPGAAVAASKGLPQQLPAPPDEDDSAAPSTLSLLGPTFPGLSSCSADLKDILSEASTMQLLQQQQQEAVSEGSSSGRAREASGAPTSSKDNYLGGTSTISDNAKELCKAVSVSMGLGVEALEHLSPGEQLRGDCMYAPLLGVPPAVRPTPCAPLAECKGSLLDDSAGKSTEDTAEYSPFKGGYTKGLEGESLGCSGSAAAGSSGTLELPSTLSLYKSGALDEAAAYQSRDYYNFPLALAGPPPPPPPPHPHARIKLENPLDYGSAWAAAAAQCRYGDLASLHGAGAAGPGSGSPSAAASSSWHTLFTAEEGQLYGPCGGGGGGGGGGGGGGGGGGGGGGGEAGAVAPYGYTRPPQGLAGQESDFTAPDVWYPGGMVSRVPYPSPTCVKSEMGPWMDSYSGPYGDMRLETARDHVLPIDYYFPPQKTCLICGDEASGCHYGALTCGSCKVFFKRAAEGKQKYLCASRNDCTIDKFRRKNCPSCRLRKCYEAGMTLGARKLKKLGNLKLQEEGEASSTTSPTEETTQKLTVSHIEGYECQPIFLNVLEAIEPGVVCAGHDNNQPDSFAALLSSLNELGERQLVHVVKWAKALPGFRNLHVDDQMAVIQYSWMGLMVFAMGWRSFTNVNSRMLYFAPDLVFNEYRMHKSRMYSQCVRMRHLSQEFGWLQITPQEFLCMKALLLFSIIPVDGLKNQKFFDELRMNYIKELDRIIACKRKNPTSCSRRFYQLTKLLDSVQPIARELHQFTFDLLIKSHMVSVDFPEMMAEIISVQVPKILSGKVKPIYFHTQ

SMILES strings stand for the structures. Results filed as inconclusive are left out. Calls of active or inactive are those of the source. Unless noted, the call rests on the fitted dose curve.

Chain of Thyrotropin-releasing hormone receptor (Homo sapiens) (P34981 whole entry, looked up): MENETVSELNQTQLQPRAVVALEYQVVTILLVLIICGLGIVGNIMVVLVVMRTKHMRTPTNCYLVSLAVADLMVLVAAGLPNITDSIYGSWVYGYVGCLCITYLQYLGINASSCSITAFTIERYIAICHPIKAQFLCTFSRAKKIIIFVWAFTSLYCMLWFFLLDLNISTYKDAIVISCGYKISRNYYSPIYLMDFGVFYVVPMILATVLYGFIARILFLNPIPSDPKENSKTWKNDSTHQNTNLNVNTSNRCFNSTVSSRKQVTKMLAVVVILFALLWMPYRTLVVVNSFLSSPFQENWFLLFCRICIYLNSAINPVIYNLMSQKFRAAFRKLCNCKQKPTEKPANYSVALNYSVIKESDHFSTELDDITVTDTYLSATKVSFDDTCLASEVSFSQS
Chain of Progesterone receptor (Homo sapiens) (P06401 whole entry, looked up): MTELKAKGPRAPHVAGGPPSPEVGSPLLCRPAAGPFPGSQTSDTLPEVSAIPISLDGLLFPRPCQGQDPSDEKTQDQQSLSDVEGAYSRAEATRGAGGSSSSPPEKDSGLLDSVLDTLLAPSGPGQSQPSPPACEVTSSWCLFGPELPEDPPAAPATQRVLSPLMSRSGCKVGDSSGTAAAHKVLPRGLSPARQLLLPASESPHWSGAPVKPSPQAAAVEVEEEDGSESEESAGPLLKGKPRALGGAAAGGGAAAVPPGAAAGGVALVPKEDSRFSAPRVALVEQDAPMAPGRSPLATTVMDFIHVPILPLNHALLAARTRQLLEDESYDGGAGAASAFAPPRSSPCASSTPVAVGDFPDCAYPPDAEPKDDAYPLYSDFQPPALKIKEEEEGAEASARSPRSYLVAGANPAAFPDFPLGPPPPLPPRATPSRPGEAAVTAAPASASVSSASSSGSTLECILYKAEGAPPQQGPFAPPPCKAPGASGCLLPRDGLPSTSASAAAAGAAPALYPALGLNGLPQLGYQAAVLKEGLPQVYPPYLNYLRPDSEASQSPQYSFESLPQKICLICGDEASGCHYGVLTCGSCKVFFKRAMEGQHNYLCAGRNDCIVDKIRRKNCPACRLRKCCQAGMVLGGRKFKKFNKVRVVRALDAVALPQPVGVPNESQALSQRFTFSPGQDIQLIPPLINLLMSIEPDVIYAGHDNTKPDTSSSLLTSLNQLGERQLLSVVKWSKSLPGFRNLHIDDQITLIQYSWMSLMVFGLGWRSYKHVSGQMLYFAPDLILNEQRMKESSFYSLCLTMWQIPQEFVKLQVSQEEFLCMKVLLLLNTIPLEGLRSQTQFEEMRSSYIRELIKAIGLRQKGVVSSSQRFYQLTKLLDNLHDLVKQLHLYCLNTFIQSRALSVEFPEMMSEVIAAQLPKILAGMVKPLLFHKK
Chain of Thyrotropin receptor (Homo sapiens) (P16473 whole entry, looked up): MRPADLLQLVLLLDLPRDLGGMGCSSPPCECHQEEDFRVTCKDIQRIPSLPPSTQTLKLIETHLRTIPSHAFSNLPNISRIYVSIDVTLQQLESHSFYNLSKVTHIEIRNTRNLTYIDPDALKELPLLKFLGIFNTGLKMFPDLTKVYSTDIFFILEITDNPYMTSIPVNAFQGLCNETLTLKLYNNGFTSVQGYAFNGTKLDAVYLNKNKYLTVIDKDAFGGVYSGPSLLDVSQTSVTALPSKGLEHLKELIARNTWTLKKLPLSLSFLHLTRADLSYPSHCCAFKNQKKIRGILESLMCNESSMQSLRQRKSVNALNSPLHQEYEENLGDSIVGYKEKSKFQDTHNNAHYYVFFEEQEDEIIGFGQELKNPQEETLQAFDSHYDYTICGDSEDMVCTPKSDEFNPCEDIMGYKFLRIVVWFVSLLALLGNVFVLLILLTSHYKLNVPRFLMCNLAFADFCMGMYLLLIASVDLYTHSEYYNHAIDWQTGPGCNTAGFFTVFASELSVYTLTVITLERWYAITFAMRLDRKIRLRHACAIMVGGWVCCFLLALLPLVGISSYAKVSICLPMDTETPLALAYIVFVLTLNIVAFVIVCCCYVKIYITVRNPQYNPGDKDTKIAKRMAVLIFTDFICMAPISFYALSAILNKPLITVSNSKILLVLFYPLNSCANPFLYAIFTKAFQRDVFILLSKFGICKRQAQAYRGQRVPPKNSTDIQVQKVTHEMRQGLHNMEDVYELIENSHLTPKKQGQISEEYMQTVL

As to `Clc1cc(Cl)c(Cl)c(Cl)c1`, the Potency entry in experiment [1], in [2], in experiment [3], in experiment [4], in [5] and in experiment [6] was “inactive” throughout. For the same compound, the Potency entry in [8], in [9], in experiment [10], in [11], in [12] and in experiment [13] was “inactive” throughout. Besides, the Potency result in experiment [14] and in experiment [15] was “inactive” throughout. Moreover, the result in [7] and in experiment [16] was inactive.
Consider `CCN(C)N=O`, for which the Potency entry in experiment [1], in [2], in experiment [4], in experiment [5], in experiment [6] and in experiment [8] was “inactive” throughout. Also, the Potency entry in [9], in experiment [10], in [11], in experiment [12], in experiment [13] and in experiment [14] was “inactive” in each case. In experiment [15], the Potency result is “inactive”. In addition, the compound was classed as inactive in [7] and in [16].
Consider `CCCC(=O)Cl`, for which the Potency entry in [1], in experiment [2], in experiment [3], in experiment [4], in experiment [5] and in experiment [6] was “inactive” in each case. Moreover, the Potency result in [8], in experiment [9], in [10], in experiment [13], in [14] and in experiment [15] was “inactive” each time. Also, in experiment [17], the Potency entry was “inactive”. In addition, the call in experiment [7] and in experiment [16] was inactive.
As for `O=NN1CCNCC1`, the Potency entry in [1], in [2], in experiment [3], in [4], in experiment [5] and in experiment [9] was “inactive” each time. Also, the Potency entry in experiment [10], in experiment [12], in experiment [13], in experiment [14] and in experiment [15] was “inactive” in each case. Also, in [16], the call was inactive.
As to `CN(N=O)c1ccc([N+](=O)[O-])cc1`, the Potency entry in [1], in experiment [2], in experiment [4], in [5], in [6] and in experiment [10] was “inactive” each time. In addition, the Potency result in experiment [11], in [12], in [13], in experiment [14], in [15] and in experiment [17] was “inactive” in each case. The result in experiment [16] was inactive.
For the compound `II`, the Potency result in [1], in [2], in experiment [3], in experiment [18], in [9] and in experiment [10] was “inactive” each time. The Potency result in experiment [14] and in experiment [15] was “inactive” each time. In addition, the Potency in [13] was 10.9 µM (active). The call in experiment [16] was inactive.
Regarding `c1cc2ccc3cccc4ccc(c1)c2c34`, the Potency entry in experiment [1], in [2], in experiment [18], in [8], in [9] and in experiment [10] was “inactive” in each case. The Potency entry in experiment [15] and in experiment [17] was “inactive” throughout. Also, the Potency is 32.1 µM (active) in [4], 64.1 µM (active) in experiment [6] and 28.6 µM (active) in experiment [13]. Also, in experiment [16], the outcome was inactive.

The record behind these values is PubChem BioAssay (Tox21).
